# Laboratory results reported in the supplement of paper PMC4466140.
# B1: unnamed (peptide)
# chain: RRRRRPHRIERPLSN
# Assays:
# Assay in all cases: SPOT peptide array binding signal intensity (averaged, normalized) (arbitrary units (background-subtracted, floor 0; scale differs between SH3 domains)); higher = stronger binding of the SH3 domain to the peptide
# AgAbp1 = target: AgAbp1
# Protocol: (§1)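 GST-tagged SH3 domains from S. cerevisiae (Sc), A. gossypii (Ag), C. albicans (Ca) and S. pombe (Sp) were incubated at 10 ug/ml overnight at 4 C on cellulose SPOT membranes carrying 292 synthetic 15-mer peptides mined from the S. cerevisiae proteome (cysteines replaced by serines). Binding was detected with anti-GST antibody, HRP secondary and chemiluminescence, quantified with Genespotter, and reported as normalized spot intensities averaged over biological replicates.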
# AgBbc1 = target: AgBbc1
# Protocol: as §1
# AgBem1-D1 = target: AgBem1-D1
# Protocol: as §1
# AgBzz1-D1 = target: AgBzz1-D1
# Protocol: as §1
# AgBzz1-D2 = target: AgBzz1-D2
# Protocol: as §1
# AgCyk3 = target: AgCyk3
# Protocol: as §1
# AgFus1 = target: AgFus1
# Protocol: as §1
# AgHof1 = target: AgHof1
# Protocol: as §1
# AgHse1 = target: AgHse1
# Protocol: as §1
# AgLsb1 = target: AgLsb1
# Protocol: as §1
# AgLsb4 = target: AgLsb4
# Protocol: as §1
# AgMyo5 = target: AgMyo5
# Protocol: as §1
# AgNbp2 = target: AgNbp2
# Protocol: as §1
# AgRvs167 = target: AgRvs167
# Protocol: as §1
# AgSho1 = target: AgSho1
# Protocol: as §1
# AgSla1-D1-D2 = target: AgSla1-D1-D2
# Protocol: as §1
# AgSla1-D3 = target: AgSla1-D3
# Protocol: as §1
# CaAbp1-D1 = target: CaAbp1-D1
# Protocol: as §1
# CaAbp1-D2 = target: CaAbp1-D2
# Protocol: as §1
# CaBbc1 = target: CaBbc1
# Protocol: as §1
# CaBem1-D1 = target: CaBem1-D1
# Protocol: as §1
# CaBzz1-D1 = target: CaBzz1-D1
# Protocol: as §1
# CaBzz1-D2 = target: CaBzz1-D2
# Protocol: as §1
# CaCyk3 = target: CaCyk3
# Protocol: as §1
# CaFus1 = target: CaFus1
# Protocol: as §1
# CaHof1 = target: CaHof1
# Protocol: as §1
# CaHse1 = target: CaHse1
# Protocol: as §1
# CaLsb1 = target: CaLsb1
# Protocol: as §1
# CaLsb4 = target: CaLsb4
# Protocol: as §1
# CaMyo5 = target: CaMyo5
# Protocol: as §1
# CaNbp2 = target: CaNbp2
# Protocol: as §1
# CaRvs167 = target: CaRvs167
# Protocol: as §1
# CaRvs167-3 = target: CaRvs167-3
# Protocol: as §1
# CaSho1 = target: CaSho1
# Protocol: as §1
# CaSla1-D1-D2 = target: CaSla1-D1-D2
# Protocol: as §1
# CaSla1-D3 = target: CaSla1-D3
# Protocol: as §1
# ScAbp1 = target: ScAbp1
# Protocol: as §1
# ScBbc1 = target: ScBbc1
# Protocol: as §1
# ScBem1-D1 = target: ScBem1-D1
# Protocol: as §1
# ScBzz1-D1 = target: ScBzz1-D1
# Protocol: as §1
# ScBzz1-D2 = target: ScBzz1-D2
# Protocol: as §1
# ScCyk3 = target: ScCyk3
# Protocol: as §1
# ScFus1 = target: ScFus1
# Protocol: as §1
# ScHof1 = target: ScHof1
# Protocol: as §1
# ScHse1 = target: ScHse1
# Protocol: as §1
# ScLsb1 = target: ScLsb1
# Protocol: as §1
# ScLsb2 = target: ScLsb2
# Protocol: as §1
# ScLsb3 = target: ScLsb3
# Protocol: as §1
# ScLsb4 = target: ScLsb4
# Protocol: as §1
# ScMyo3 = target: ScMyo3
# Protocol: as §1
# ScMyo5 = target: ScMyo5
# Protocol: as §1
# ScNbp2 = target: ScNbp2
# Protocol: as §1
# ScPex13 = target: ScPex13
# Protocol: as §1
# ScRvs167 = target: ScRvs167
# Protocol: as §1
# ScSho1 = target: ScSho1
# Protocol: as §1
# ScSla1-D1-D2 = target: ScSla1-D1-D2
# Protocol: as §1
# ScSla1-D3 = target: ScSla1-D3
# Protocol: as §1
# SpAbp1-D1 = target: SpAbp1-D1
# Protocol: as §1
# SpBbc1 = target: SpBbc1
# Protocol: as §1
# SpBzz1-D1 = target: SpBzz1-D1
# Protocol: as §1
# SpBzz1-D2 = target: SpBzz1-D2
# Protocol: as §1
# SpCyk3 = target: SpCyk3
# Protocol: as §1
# SpHof1 = target: SpHof1
# Protocol: as §1
# SpHof1-2 = target: SpHof1-2
# Protocol: as §1
# SpHof1-3 = target: SpHof1-3
# Protocol: as §1
# SpHse1 = target: SpHse1
# Protocol: as §1
# SpLsb1 = target: SpLsb1
# Protocol: as §1
# SpLsb4 = target: SpLsb4
# Protocol: as §1
# SpMyo1 = target: SpMyo1
# Protocol: as §1
# SpNbp2 = target: SpNbp2
# Protocol: as §1
# SpPex13 = target: SpPex13
# Protocol: as §1
# SpRvs167 = target: SpRvs167
# Protocol: as §1
# SpSla1-D1-D2 = target: SpSla1-D1-D2
# Protocol: as §1
# SpSla1-D3 = target: SpSla1-D3
# Protocol: as §1
binder,measurement,setting,value
B1,SPOT peptide array binding signal intensity,AgAbp1,25
same,SPOT peptide array binding signal intensity,AgBbc1,170
same,SPOT peptide array binding signal intensity,AgBem1-D1,136
same,SPOT peptide array binding signal intensity,AgBzz1-D1,33
same,SPOT peptide array binding signal intensity,AgBzz1-D2,43
same,SPOT peptide array binding signal intensity,AgCyk3,33
same,SPOT peptide array binding signal intensity,AgFus1,322
same,SPOT peptide array binding signal intensity,AgHof1,28.5
same,SPOT peptide array binding signal intensity,AgHse1,833
same,SPOT peptide array binding signal intensity,AgLsb1,4.25
same,SPOT peptide array binding signal intensity,AgLsb4,160
same,SPOT peptide array binding signal intensity,AgMyo5,2.25
same,SPOT peptide array binding signal intensity,AgNbp2,72
same,SPOT peptide array binding signal intensity,AgRvs167,3.17
same,SPOT peptide array binding signal intensity,AgSho1,37.5
same,SPOT peptide array binding signal intensity,AgSla1-D1-D2,354
same,SPOT peptide array binding signal intensity,AgSla1-D3,1
same,SPOT peptide array binding signal intensity,CaAbp1-D1,454
same,SPOT peptide array binding signal intensity,CaAbp1-D2,512
same,SPOT peptide array binding signal intensity,CaBbc1,300
same,SPOT peptide array binding signal intensity,CaBem1-D1,53.5
same,SPOT peptide array binding signal intensity,CaBzz1-D1,96
same,SPOT peptide array binding signal intensity,CaBzz1-D2,34
same,SPOT peptide array binding signal intensity,CaCyk3,147
same,SPOT peptide array binding signal intensity,CaFus1,525
same,SPOT peptide array binding signal intensity,CaHof1,≤ 0
same,SPOT peptide array binding signal intensity,CaHse1,30.5
same,SPOT peptide array binding signal intensity,CaLsb1,1.5
same,SPOT peptide array binding signal intensity,CaLsb4,108
same,SPOT peptide array binding signal intensity,CaMyo5,2
same,SPOT peptide array binding signal intensity,CaNbp2,394
same,SPOT peptide array binding signal intensity,CaRvs167,12
same,SPOT peptide array binding signal intensity,CaRvs167-3,104
same,SPOT peptide array binding signal intensity,CaSho1,674
same,SPOT peptide array binding signal intensity,CaSla1-D1-D2,27
same,SPOT peptide array binding signal intensity,CaSla1-D3,3.5
same,SPOT peptide array binding signal intensity,ScAbp1,16
same,SPOT peptide array binding signal intensity,ScBbc1,124
same,SPOT peptide array binding signal intensity,ScBem1-D1,98
same,SPOT peptide array binding signal intensity,ScBzz1-D1,7.5
same,SPOT peptide array binding signal intensity,ScBzz1-D2,15
same,SPOT peptide array binding signal intensity,ScCyk3,272
same,SPOT peptide array binding signal intensity,ScFus1,396
same,SPOT peptide array binding signal intensity,ScHof1,≤ 0
same,SPOT peptide array binding signal intensity,ScHse1,1290
same,SPOT peptide array binding signal intensity,ScLsb1,11.2
same,SPOT peptide array binding signal intensity,ScLsb2,6
same,SPOT peptide array binding signal intensity,ScLsb3,690
same,SPOT peptide array binding signal intensity,ScLsb4,7.5
same,SPOT peptide array binding signal intensity,ScMyo3,6.5
same,SPOT peptide array binding signal intensity,ScMyo5,3.25
same,SPOT peptide array binding signal intensity,ScNbp2,437
same,SPOT peptide array binding signal intensity,ScPex13,0.5
same,SPOT peptide array binding signal intensity,ScRvs167,29
same,SPOT peptide array binding signal intensity,ScSho1,430
same,SPOT peptide array binding signal intensity,ScSla1-D1-D2,303
same,SPOT peptide array binding signal intensity,ScSla1-D3,11
same,SPOT peptide array binding signal intensity,SpAbp1-D1,143
same,SPOT peptide array binding signal intensity,SpBbc1,7.25
same,SPOT peptide array binding signal intensity,SpBzz1-D1,91
same,SPOT peptide array binding signal intensity,SpBzz1-D2,1.25
same,SPOT peptide array binding signal intensity,SpCyk3,7
same,SPOT peptide array binding signal intensity,SpHof1,217
same,SPOT peptide array binding signal intensity,SpHof1-2,13
same,SPOT peptide array binding signal intensity,SpHof1-3,456
same,SPOT peptide array binding signal intensity,SpHse1,421
same,SPOT peptide array binding signal intensity,SpLsb1,≤ 0
same,SPOT peptide array binding signal intensity,SpLsb4,336
same,SPOT peptide array binding signal intensity,SpMyo1,3
same,SPOT peptide array binding signal intensity,SpNbp2,418
same,SPOT peptide array binding signal intensity,SpPex13,10
same,SPOT peptide array binding signal intensity,SpRvs167,3.83
same,SPOT peptide array binding signal intensity,SpSla1-D1-D2,5
same,SPOT peptide array binding signal intensity,SpSla1-D3,5
